Measured values reported in PubChem BioAssay AID623911 (Vanderbilt High Throughput Screening Facility, 2012).
In all, about 2,100 compounds went through this assay and about 770 (37%) were called active.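 Rule for the calls: active = by-eye trace score of 1 for enhancers or -1 for inhibitors, so actives lie on both sides (some results past the limit were not filed as active); inactive = score 0, or 3 fluorescent, or 4 baseline rise.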 Some of the results follow.

Target: G protein-activated inward rectifier potassium channel 2 (Homo sapiens) + G protein-activated inward rectifier potassium channel 1 (Homo sapiens) (UniProt P48051+P48549)
Sequence (P48051 whole entry, looked up): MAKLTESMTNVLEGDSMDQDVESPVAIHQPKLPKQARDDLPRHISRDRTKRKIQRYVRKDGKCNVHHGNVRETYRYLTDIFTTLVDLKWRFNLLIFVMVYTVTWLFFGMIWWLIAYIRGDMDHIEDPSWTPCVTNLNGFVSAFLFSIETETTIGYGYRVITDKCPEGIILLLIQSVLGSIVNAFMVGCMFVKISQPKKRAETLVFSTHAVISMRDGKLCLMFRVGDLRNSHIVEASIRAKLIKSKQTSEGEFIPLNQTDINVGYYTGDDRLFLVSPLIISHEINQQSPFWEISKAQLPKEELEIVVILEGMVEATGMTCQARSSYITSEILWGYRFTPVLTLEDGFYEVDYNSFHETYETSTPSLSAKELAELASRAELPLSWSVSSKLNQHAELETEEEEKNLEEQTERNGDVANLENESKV
Sequence (P48549 whole entry, looked up): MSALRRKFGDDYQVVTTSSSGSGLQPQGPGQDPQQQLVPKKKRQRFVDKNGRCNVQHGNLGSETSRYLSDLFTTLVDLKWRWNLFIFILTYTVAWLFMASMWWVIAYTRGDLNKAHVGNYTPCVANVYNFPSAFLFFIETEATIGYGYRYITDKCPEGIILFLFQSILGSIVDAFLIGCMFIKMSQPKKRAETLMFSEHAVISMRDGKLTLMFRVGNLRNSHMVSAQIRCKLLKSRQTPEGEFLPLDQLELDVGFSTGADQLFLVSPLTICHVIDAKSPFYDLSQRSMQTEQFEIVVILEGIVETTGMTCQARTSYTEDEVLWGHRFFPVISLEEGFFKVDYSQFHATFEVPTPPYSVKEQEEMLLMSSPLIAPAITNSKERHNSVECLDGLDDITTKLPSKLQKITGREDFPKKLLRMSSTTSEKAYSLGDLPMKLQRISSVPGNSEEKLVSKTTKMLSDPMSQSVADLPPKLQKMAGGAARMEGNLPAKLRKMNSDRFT
Experiment: GIRK1/2 thallium flux modulators, retest, confirmation, cell-based, HEK293 rmGlu8/hGIRK1/2, FluoZin-2 (AID 623911)
Details: HEK293 rmGlu8/hGIRK1/2, thallium flux FluoZin-2; actives lie on both sides; glutamate co-added at its EC20 level

Manual score, active:
S=C(Nc1cccc(Cl)c1)Nc1ccccc1Oc1ccccc1 1
CCCCNC(=S)NC(=O)c1ccc(Cl)cc1Cl 1
CCCc1noc2c1/C(=N\O)CC(CC(C)SCC)C2 (centres undefined) -1
COc1ccccc1Nc1ccc(Nc2ccccc2OC)nn1 1
Cc1ccc2nc(NCc3ccccc3)[nH]c2c1 -1
CCOC(=O)c1c(NS(=O)(=O)c2ccc(Br)cc2)sc2c1CCC2 1
C=CCN(CC=C)C(=S)NC(=O)/C=C/c1ccc(C)cc1 1
O=[N+]([O-])c1ccc(/C=N/NC(=S)Nc2ccccc2F)o1 1
CCCN(CCC)C(=O)CSc1nc2ccccc2c(=O)n1C1CCCC1 -1
CCc1ccc2nc(NC(=O)c3cc(C)on3)sc2c1 1
O=C(NC(=S)N1CCN(Cc2ccc3c(c2)OCO3)CC1)c1cccc(Br)c1 1
CC1(C)CC2CC(C)(CN2c2ncnc3ccccc23)C1 (centres undefined) -1
COc1ccc(-c2nnc(CSc3nc4ccccc4c(=O)n3C)o2)cc1OC -1
COc1ccc(Br)cc1CNC(=O)Nc1cccs1 1
Cc1ccccc1-c1nc(CS(=O)(=O)CC(=O)NCCCN2CCCC2)c(C)o1 -1
CC1CCCCC1n1c(=S)[nH]c2ccccc2c1=O (centres undefined) 1
COC(=O)C(C)N(C(=O)c1cccc2ccccc12)c1c(C)cccc1C (centres undefined) -1
O=C(NNc1nc2ccccc2nc1C(F)(F)F)c1ccccc1 1
CC(C)COn1c(=S)[nH]c2ccccc2c1=O 1
CCOC(=O)Cc1csc(NC(=O)Nc2ccccc2)n1 1
S=c1nc(C2CC2)[nH]c2ccccc12 1
C=CCn1c(=S)[nH]c2ccccc2c1=O 1
COc1ccc(Nc2nnc(Cc3ccccc3)c(=O)[nH]2)c(OC)c1 1
CCOC(=O)c1c(NC(=O)CSc2nnc(-c3ccncc3)n2Cc2ccco2)sc(C(C)=O)c1C -1
O=C1CN(C(=O)CSc2nc3cc(Cl)ccc3c(=O)n2Cc2ccccc2)c2ccccc2N1 1
O=C1OC2(CCCCC2)OC(=O)C1=CNc1nc2ccccc2s1 1
O=C(COc1ccccc1)NC(=S)Nc1cccc([N+](=O)[O-])c1 1
CC(C)CNC(=S)NC(=O)c1ccc([N+](=O)[O-])cc1 1
Cc1cccc(C(=O)NC(=S)NNC(=O)c2ccccc2Cl)c1 1
COc1cc(OC)c2nc(C)c3c(c2c1)N(c1ccc(O)cc1)CC3 -1
CCCn1c(C)cc(/C=C(\C#N)C(=O)OCC(=O)Nc2cccc(OC)c2)c1C 1
Cc1cccc(C(=O)NC(=S)NNC(=O)c2cccs2)c1 1
Cc1ccc(C)c2[nH]c(=O)c(CN(CCN3CCCC3)C(=O)Nc3ccc(F)cc3)cc12 -1
S=c1nn[nH]n1C12CC3CC(CC(C3)C1)C2 1
CCNC(=S)Nc1scc(-c2ccccc2)c1C(=O)OCC 1
Cc1ccc(N2C=Nc3ccc(C)c4nc(C)cc2c34)cc1 -1
O=C(Nc1nnc(-c2ccco2)o1)c1ccc2ccccc2c1 1
C=CCn1c(=S)[nH]c2ccc(Br)cc2c1=O 1
CCCN(CCC)CCCOC(=O)c1ccc(Cl)cc1Cl -1
Cc1ccc(OCC(O)Cn2c(=N)n(CCN3CCCCC3)c3ccccc32)cc1 (centres undefined) -1
CC(C)(C)CC(C)(C)NCC(O)COc1c(F)cc(Br)cc1F (centres undefined) -1
CCc1ccc(NC(=S)NNC(=O)c2ccccc2OC(F)F)cc1 1
Cc1sc2nc(CN3CCCC3)nc(N3CCN(S(=O)(=O)c4cccs4)CC3)c2c1C -1

Manual score, inactive:
Cc1cccc(OCCn2c(=S)[nH]c3ccccc32)c1 0
CCCCn1c(=O)[nH]c2nc3cc(N)ccc3nc2c1=O 3
COc1cccc(N(CC(=O)NCc2cccnc2)S(C)(=O)=O)c1 0
CCC/C(=N/NC(=O)c1csc(C)c1C)c1ccc(Cl)s1 0
CCN1c2ccccc2-c2nc3ccccc3n2C1c1ccco1 (centres undefined) 0
CCc1nc(SCC(=O)Nc2nnc(CC)s2)c2c(C)c(C)sc2n1 0
CCN(CC)C(=O)CN(c1ccc2c(c1)OCO2)S(C)(=O)=O 0
Cn1c(=O)c(NCCO)c2c3c(cccc31)C(=O)c1ccccc1-2 3
CSCSC1=C(C#N)C(c2ccc(Cl)cc2)C(C(C)=O)=C(C)N1 (centres undefined) 0
Cc1cs/c(=N\N=C\c2cccc([N+](=O)[O-])c2)n1Cc1ccco1 0
Cc1cccc2c1nc(-c1ccccc1)n1cnnc21 0
O=C(/C=C/c1ccccc1)NC(NC(=S)Nc1cccc(O)c1)C(Cl)(Cl)Cl (centres undefined) 3
COC(=O)c1ccc(C)c(NC(=O)CN2C(=O)c3ccccc3S2(=O)=O)c1 0
Cc1cc([N+](=O)[O-])ccc1-c1ccc(C2Nc3ccccc3C(=O)N2O)o1 (centres undefined) 0
O=C(Nn1c(C2CCCCC2)nc2ccccc2c1=O)c1ccc([N+](=O)[O-])cc1Cl 0
Cc1nc2ccc(NS(=O)(=O)c3ccc4c(c3)OCCO4)cc2s1 0
CCC(=O)Oc1oc(-c2ccccc2)nc1C=Nc1ccccc1OC 0
CC1CC(C)CN(Cc2nc(N)nc(Nc3ccc4ccccc4c3)n2)C1 (centres undefined) 0
Clc1ccc(OCCn2ccnc2)c(Cl)c1 0
CCn1c(-c2cc(-c3cccc(OC)c3)nc3ccccc23)n[nH]c1=S 0
CC1(C)CC(=S)Nc2ccccc2S1 0
Cc1cccc(S(=O)(=O)Nc2cccc3c2C(=O)c2ccccc2-3)c1 0
CCOC(=O)C(C)Sc1nc2c(cnn2-c2ccc(C)cc2)c(=O)[nH]1 (centres undefined) 0
O=C(NC(=S)Nc1cc(C(F)(F)F)ccc1Cl)c1ccccc1 0
CCn1c(-c2cc3ccccc3cc2O)n[nH]c1=S 0
Cc1ccc(/C=N/Nc2nc(Cl)c(Cl)cc2Cl)s1 0
COc1ccc(CNc2nc(-c3cccnc3)nn2C(=O)c2ccco2)cc1 0
COc1ccccc1-c1ccc(NC2CCCC2)nn1 0
Cc1ccc(-c2nnc(SCC(=O)Nc3ccc4c(c3)OCCO4)n2N)cc1 0
O=C(NCCN1CCN(C(=O)Nc2ccccc2)CC1)Nc1ccccc1 0
CC1(C)Cc2c(ccc3ccccc23)-c2nnc(-c3cccnc3)n21 0
CC(C)N=c1scc(-c2cccs2)n1/N=C/c1ccc(O)c(O)c1O 0
O=C(CSc1nc(-c2ccc(F)cc2)cs1)N1CCOCC1 0
O=C(C1CCC(Cn2c(=S)[nH]c3ccccc3c2=O)CC1)N1CCN(c2ccccc2)CC1 (centres undefined) 0
O=C(CSc1cccc2cccc(Cl)c12)NCc1cccs1 0
CNC(=S)SCCOc1ccc(C)cc1 3
CC(C)n1c(O)c(N=Nc2ccccn2)c2ccccc21 0
S=C1Nc2ccccc2Sc2ccc(Cl)cc21 0
COc1cc(CNc2ccc(N3CCCC3)cc2)ccc1OCc1ccccc1 0
CCOC(=O)c1cc2n(c1N)-c1ccccc1C2=O 3
Cc1ccc(C2CC2C(=O)NNC(=S)Nc2cccc(C)c2)cc1 (centres undefined) 0
O=C(CSc1nnnn1-c1cccc2c1CCCC2)NC1CCCC1 -0.5
CC(=O)c1cccc(NC(=O)CCOc2ccccc2)c1 0
COc1cccc(NC(=O)CSc2nnc(-c3ccoc3C)n2-c2ccccc2)c1 -0.5
CC(=O)Nc1nnc(C)s1 0
COc1ccc(/C=C/C(=O)N2CCN(S(=O)(=O)/C=C/c3ccccc3)CC2)cc1OC 0
COc1ccc(-n2c(=S)[nH]c3ccccc32)cc1 0
O=C(c1ccc(COc2c(F)c(F)c(F)c(F)c2F)o1)N1CCN(Cc2ccc3c(c2)OCO3)CC1 0
COc1ccc(C(=O)N2C(=S)NC(=O)/C2=C\c2ccc(C)cc2)cc1 0
Cc1ccc(OCC(=O)N/N=C\c2ccc(-c3cccc(C(=O)O)c3)o2)c(C)c1 0
CCOC(=O)N/N=C/c1c(C)nn(-c2ccccc2Cl)c1Cl 0
O=C(Nc1cccc(S(=O)(=O)c2cccc(NC(=O)C3CC3)c2)c1)C1CC1 0
Cn1c(-c2sc3ccccc3c2Cl)n[nH]c1=S 0
CC(C)(C)OC(=O)COc1cc(O)c2c(=O)cc(-c3ccccc3)oc2c1 0
COC(=O)c1cc(=O)n(CCc2ccc(OC)cc2)c(=Nc2ccc(F)c(Cl)c2)s1 0
COc1cc(/C=C(/C#N)c2ccc(F)cc2)ccc1OCc1ccc(C(=O)O)o1 0
O=C(NC(=S)NCc1ccc(-c2nc3ccccc3s2)cc1)c1ccco1 0
CS(=O)(=O)c1ccc2nc(NC(=O)C3C4C=CC(C4)C3C(=O)O)sc2c1 (centres undefined) 0
CC(=O)c1ccc(OC(=O)N(c2ccccc2)c2ccccc2)cc1 0
CN(CC(=O)Nn1cnnc1)S(=O)(=O)c1ccc(Br)cc1 0
CCOC(=O)c1cccc(NC(=O)CSc2nnc(C3CCCCC3)n2C)c1 0
C=CCNC(=O)C1CC(=O)N(c2ccc(OCC(=O)Nc3ccccc3)cc2)C1 (centres undefined) 0
O=C(NNC(=S)Nc1cccc(C(F)(F)F)c1)c1cccc(Cl)c1 0.5
CC12CCC(C(=O)N3CCCc4ccccc43)(CC1=O)C2(C)C (centres undefined) 0
CC(=O)CN1Cc2ccccc2/C1=N\C(=O)Nc1ccccc1 0
COc1ccc(OC)c(Nc2cc(-c3ccccc3)nc(N)n2)c1 -0.5
